Measurements from the supplement of paper PMC6411743.
± gives the standard deviation of the averaged measurements. Of roughly 6,200 targets only a part is listed; those with the largest changes were picked by preference.

Compound: Nc1ncnc2c1ncn2[C@@H]1O[C@H](COP(=O)(O)OP(=O)(O)NP(=O)(O)O)[C@@H](O)[C@H]1O [adenylyl imidodiphosphate]
Assay: NP40-soluble protein abundance relative to vehicle (solubility fold change) (ratio); higher = more soluble protein in presence of AMP-PNP
Procedure, shortened: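 Jurkat crude lysate (Dounce-homogenised) was treated with eight concentrations from 0.1 to 10 mM for 10 min at room temperature, then 3 min at 37 °C. It was solubilised with 0.8% NP40 and benzonase (60 min, 4 °C) and ultracentrifuged, and the supernatant was TMT-labelled for LC-MS/MS. Intensities were vsn-normalised, and the value is the fold change against the NP40-processed vehicle per replicate, from three independent experiments.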

Chain of UniProt Q8N465 (Q8N465 whole entry, one chain of several): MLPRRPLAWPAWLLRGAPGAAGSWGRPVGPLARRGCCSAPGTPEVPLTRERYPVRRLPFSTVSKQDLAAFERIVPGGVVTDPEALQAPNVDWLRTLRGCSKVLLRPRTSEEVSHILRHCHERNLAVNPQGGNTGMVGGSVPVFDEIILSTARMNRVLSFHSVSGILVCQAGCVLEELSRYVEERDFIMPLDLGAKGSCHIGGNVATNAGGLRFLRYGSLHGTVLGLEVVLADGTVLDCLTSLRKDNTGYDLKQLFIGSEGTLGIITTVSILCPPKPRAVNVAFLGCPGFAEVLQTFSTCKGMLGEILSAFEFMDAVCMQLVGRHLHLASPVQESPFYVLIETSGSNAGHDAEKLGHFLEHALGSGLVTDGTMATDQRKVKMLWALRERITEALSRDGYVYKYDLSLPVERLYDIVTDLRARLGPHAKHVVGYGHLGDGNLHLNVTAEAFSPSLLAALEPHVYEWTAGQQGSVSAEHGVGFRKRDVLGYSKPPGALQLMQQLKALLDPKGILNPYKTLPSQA
Chain of UniProt P61020 (P61020 whole entry, one chain of several): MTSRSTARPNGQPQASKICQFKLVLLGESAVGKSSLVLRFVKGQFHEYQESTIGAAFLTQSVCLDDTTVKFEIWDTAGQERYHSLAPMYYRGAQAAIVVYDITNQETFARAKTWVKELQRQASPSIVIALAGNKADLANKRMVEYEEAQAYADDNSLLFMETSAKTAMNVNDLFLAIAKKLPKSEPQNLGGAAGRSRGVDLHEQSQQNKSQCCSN
Chain of UniProt Q8N2M8 (Q8N2M8 whole entry, one chain of several): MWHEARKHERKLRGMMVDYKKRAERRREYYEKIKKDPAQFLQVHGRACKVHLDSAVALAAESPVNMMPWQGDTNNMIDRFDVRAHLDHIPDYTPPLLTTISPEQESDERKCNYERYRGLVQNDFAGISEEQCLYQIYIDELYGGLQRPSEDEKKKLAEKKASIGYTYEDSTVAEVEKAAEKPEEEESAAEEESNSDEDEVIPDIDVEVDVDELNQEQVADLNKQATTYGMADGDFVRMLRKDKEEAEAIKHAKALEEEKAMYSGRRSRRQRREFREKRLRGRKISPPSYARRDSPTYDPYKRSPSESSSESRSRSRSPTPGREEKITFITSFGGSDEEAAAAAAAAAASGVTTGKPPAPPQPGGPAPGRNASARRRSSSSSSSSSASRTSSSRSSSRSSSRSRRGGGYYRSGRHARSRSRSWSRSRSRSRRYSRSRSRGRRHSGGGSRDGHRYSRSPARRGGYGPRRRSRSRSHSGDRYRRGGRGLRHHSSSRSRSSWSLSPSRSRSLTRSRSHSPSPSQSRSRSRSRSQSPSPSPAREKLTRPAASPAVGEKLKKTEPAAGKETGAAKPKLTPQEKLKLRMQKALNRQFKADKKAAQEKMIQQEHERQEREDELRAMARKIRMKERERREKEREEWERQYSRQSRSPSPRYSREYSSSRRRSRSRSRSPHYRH
Chain of UniProt O14523 (O14523 whole entry): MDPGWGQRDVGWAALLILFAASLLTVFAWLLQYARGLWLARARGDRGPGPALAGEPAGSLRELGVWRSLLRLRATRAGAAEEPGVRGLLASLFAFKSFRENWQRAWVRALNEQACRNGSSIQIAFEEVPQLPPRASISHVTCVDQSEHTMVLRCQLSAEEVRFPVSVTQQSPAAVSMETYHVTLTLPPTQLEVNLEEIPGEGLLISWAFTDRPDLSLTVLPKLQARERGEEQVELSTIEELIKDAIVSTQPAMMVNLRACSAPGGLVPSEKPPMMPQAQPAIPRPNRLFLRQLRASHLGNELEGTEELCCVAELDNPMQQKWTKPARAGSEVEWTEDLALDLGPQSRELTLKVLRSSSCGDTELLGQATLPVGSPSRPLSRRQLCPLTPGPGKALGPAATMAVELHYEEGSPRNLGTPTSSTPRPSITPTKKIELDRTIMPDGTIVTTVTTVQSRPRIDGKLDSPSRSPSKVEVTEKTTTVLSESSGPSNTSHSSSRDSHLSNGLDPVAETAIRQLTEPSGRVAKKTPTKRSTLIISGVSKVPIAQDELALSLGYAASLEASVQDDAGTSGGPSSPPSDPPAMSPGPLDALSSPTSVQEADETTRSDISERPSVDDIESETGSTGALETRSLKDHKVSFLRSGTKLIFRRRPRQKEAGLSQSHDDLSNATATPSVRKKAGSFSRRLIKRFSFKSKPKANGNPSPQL
Chain of UniProt O75037 (O75037 whole entry): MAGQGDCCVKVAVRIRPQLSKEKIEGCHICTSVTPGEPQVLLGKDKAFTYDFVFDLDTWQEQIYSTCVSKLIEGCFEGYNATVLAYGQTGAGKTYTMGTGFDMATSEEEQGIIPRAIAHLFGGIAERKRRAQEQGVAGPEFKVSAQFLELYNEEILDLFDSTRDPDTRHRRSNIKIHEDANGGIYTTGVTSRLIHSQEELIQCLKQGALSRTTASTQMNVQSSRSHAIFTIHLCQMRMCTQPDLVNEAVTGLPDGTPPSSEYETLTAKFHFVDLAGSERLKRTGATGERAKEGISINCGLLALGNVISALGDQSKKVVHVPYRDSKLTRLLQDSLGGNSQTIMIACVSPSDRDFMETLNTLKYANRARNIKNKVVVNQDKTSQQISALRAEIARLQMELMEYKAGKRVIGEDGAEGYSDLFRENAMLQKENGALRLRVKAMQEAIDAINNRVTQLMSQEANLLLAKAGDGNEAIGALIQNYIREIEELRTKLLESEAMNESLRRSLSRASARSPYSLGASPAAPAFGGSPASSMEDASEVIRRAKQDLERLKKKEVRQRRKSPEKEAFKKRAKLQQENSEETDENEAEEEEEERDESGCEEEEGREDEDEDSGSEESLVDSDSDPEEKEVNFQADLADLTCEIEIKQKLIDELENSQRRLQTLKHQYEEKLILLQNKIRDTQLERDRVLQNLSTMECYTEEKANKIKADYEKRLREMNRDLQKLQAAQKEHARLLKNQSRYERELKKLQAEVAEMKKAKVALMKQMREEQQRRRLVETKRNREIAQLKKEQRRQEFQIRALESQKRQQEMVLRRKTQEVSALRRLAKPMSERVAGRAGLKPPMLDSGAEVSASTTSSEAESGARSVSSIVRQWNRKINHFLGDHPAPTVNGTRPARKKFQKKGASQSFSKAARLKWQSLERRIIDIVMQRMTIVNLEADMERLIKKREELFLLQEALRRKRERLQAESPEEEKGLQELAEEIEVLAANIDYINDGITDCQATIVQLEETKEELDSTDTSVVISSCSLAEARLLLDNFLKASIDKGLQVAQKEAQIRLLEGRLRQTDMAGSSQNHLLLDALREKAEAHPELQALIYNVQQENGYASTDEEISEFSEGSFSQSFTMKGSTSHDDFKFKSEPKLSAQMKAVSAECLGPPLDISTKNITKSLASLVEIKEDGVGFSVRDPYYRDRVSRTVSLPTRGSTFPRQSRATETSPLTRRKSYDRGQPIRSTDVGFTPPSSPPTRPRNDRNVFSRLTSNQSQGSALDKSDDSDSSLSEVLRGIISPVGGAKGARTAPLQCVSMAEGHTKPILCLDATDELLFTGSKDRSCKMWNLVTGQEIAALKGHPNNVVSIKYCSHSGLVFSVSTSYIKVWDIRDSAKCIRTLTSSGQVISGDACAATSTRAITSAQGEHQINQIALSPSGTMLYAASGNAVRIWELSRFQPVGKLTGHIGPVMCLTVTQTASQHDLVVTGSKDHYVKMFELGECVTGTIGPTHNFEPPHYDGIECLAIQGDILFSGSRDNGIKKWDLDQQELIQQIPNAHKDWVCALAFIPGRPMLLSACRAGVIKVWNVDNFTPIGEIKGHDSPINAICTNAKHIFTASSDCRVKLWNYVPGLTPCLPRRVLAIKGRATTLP
Chain of UniProt Q15269 (Q15269 whole entry, looked up, one chain of several): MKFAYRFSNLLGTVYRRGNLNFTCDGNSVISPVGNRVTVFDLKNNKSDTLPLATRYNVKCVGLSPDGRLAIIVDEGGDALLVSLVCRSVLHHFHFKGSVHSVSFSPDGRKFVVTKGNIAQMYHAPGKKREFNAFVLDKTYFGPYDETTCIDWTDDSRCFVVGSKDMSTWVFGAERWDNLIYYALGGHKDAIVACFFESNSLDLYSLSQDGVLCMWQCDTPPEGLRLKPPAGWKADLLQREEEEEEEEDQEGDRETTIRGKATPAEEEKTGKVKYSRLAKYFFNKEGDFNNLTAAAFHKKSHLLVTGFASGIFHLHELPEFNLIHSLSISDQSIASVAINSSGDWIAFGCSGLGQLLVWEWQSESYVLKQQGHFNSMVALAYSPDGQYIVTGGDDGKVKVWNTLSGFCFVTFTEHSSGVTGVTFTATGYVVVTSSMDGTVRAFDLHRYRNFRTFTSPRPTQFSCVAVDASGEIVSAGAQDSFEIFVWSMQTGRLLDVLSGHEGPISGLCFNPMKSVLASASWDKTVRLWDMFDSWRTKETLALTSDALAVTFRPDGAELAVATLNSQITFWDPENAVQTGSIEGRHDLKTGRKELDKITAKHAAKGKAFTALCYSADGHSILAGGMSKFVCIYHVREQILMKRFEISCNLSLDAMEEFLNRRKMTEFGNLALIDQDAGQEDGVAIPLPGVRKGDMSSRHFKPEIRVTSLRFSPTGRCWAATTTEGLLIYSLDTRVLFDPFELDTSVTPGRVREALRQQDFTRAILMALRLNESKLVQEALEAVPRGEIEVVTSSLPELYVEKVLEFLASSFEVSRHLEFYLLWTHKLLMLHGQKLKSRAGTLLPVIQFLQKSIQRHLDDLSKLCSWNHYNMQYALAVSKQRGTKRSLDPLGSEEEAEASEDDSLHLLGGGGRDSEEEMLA
Chain of UniProt Q5TC12 (Q5TC12 whole entry, one chain of several): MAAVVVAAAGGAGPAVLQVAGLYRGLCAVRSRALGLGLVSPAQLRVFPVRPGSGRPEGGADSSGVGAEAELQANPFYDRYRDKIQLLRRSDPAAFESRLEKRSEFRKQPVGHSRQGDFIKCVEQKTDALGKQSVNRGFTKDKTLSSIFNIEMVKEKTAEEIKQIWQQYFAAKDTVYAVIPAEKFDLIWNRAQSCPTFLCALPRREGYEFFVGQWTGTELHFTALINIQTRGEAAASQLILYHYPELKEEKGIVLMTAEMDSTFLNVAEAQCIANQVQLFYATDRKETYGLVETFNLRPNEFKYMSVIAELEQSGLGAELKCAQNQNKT

Target	NP40-soluble protein abundance (concentration: 1mM)	NP40-soluble protein abundance (concentration: 2mM)	NP40-soluble protein abundance (concentration: 4mM)	NP40-soluble protein abundance (concentration: 6mM)	NP40-soluble protein abundance (concentration: 8mM)	NP40-soluble protein abundance (concentration: 10mM)
J3QTA2|Q99933|Q99933-3|Q99933-4 (UniProt Q99933)	1.01 ± 0.028	1.029 ± 0.0083	0.992 ± 0.012	0.99 ± 0.03	0.965 ± 0.038	0.993 ± 0.021
H7C1I0|Q96K37|Q96K37-2 (UniProt Q96K37)	1.02 ± 0.041	1.03 ± 0.017	1.02 ± 0.022	1.02 ± 0.039	1.05 ± 0.054	1.07 ± 0.056
F8WCF9|G5E9E8|Q8N465|Q8N465-2|Q8N465-3 (UniProt Q8N465)	0.983 ± 0.03	1.01 ± 0.012	0.992 ± 0.01	1.04 ± 0.035	1.02 ± 0.032	1.03 ± 0.02
F6U236|Q9BY11 (UniProt Q9BY11)	0.978 ± 0.036	1.03 ± 0.057	0.968 ± 0.018	1 ± 0.063	0.978 ± 0.069	0.989 ± 0.054
F8VX04|Q9H2H9 (UniProt Q9H2H9)	1.14 ± 0.1	1.36 ± 0.19	1.1 ± 0.051	1.06 ± 0.094	1.01 ± 0.087	1.13 ± 0.19
K7ER90|O75821|K7EL60 (UniProt O75821)	1.02 ± 0.075	1.1 ± 0.077	1.11 ± 0.095	1.24 ± 0.045	1.27 ± 0.074	1.42 ± 0.14
A8MXP9|P43243 (UniProt P43243)	1.03 ± 0.033	1.07 ± 0.016	1.05 ± 0.016	1.07 ± 0.042	1.08 ± 0.025	1.1 ± 0.028
UniProt O00567	1.08 ± 0.026	1.08 ± 0.024	1.16 ± 0.026	1.25 ± 0.056	1.37 ± 0.087	1.53 ± 0.12
B4DXZ6|P51114 (UniProt P51114)	1.12 ± 0.029	1.17 ± 0.039	1.3 ± 0.055	1.43 ± 0.15	1.55 ± 0.2	1.62 ± 0.2
E9PGC5|Q15262-2|Q15262-3|Q15262-4|Q5TG12|Q15262 (UniProt Q15262)	1.02 ± 0.011	1.04 ± 0.053	1.02 ± 0.028	1.01 ± 0.015	0.997 ± 0.011	1.01 ± 0.019
H3BRQ0|Q96CD2 (UniProt Q96CD2)	0.997 ± 0.028	0.998 ± 0.014	0.9917 ± 0.0054	1.018 ± 0.008	1 ± 0.041	0.978 ± 0.011
A0A0A0MQS2|F5H0Q6 (UniProt Q8N2M8)	1.06 ± 0.049	1.13 ± 0.083	1.04 ± 0.064	1.06 ± 0.1	1.04 ± 0.043	1.06 ± 0.015
H7C5I3|J3KR55|P35236|P35236-2|P35236-3 (UniProt P35236)	0.978 ± 0.0098	1.01 ± 0.021	0.994 ± 0.037	0.978 ± 0.011	0.959 ± 0.018	0.982 ± 0.033
UniProt A3KMH1|A3KMH1-3	0.93 ± 0.024	0.858 ± 0.098	0.933 ± 0.025	0.874 ± 0.035	0.879 ± 0.017	0.8557 ± 0.0057
UniProt O14523|O14523-2	0.973 ± 0.015	0.988 ± 0.013	0.985 ± 0.037	0.968 ± 0.027	0.97 ± 0.047	1.01 ± 0.06
E9PB61|Q86V81 (UniProt Q86V81)	0.969 ± 0.032	1.08 ± 0.042	1.09 ± 0.027	1.27 ± 0.081	1.41 ± 0.14	1.6 ± 0.28
MYO1G (UniProt B0I1T2)	1.14 ± 0.074	1.12 ± 0.11	1.27 ± 0.22	1.34 ± 0.3	1.44 ± 0.43	1.47 ± 0.46
A0A0C4DG78|M0R3C6|Q8TBC5|Q8TBC5-2|Q8TBC5-3|Q8TBC5-4 (UniProt Q8TBC5)	1 ± 0.012	1.02 ± 0.03	0.984 ± 0.028	1.016 ± 0.003	1.002 ± 0.0089	1.02 ± 0.011
FAM20B (UniProt O75063)	0.973 ± 0.02	0.993 ± 0.022	0.978 ± 0.024	0.99 ± 0.024	0.963 ± 0.016	1 ± 0.042
E5RFJ1|Q96MF7 (UniProt Q96MF7)	1.01 ± 0.028	1.03 ± 0.06	1.02 ± 0.035	0.957 ± 0.033	0.989 ± 0.022	0.9706 ± 0.0092
HMGN4 (UniProt O00479)	1.024 ± 0.01	1.01 ± 0.047	1.04 ± 0.056	1.1 ± 0.07	1.08 ± 0.075	1.22 ± 0.076
G3V5N8|Q9HBF4|Q9HBF4-3 (UniProt Q9HBF4)	0.991 ± 0.012	0.986 ± 0.035	0.987 ± 0.054	0.96 ± 0.021	0.968 ± 0.0098	0.938 ± 0.047
F5GXC5|H3BUJ1|Q8TB96 (UniProt Q8TB96)	1.01 ± 0.017	1.02 ± 0.054	1.01 ± 0.037	1.008 ± 0.0079	1.01 ± 0.024	0.996 ± 0.023
C9JJV1|Q9Y5U2|Q9Y5U2-2|A6NCC9|C9JHT9|E9PME3 (UniProt Q9Y5U2)	1.01 ± 0.013	1.04 ± 0.076	1.01 ± 0.01	0.968 ± 0.047	0.951 ± 0.048	0.968 ± 0.068
E7EUU4|E7EX73|E9PGM1|Q04637-8|Q04637-4 (UniProt Q04637)	1.06 ± 0.036	1.12 ± 0.039	1.12 ± 0.045	1.14 ± 0.063	1.15 ± 0.039	1.17 ± 0.056

Target	NP40-soluble protein abundance (concentration: 1mM)	NP40-soluble protein abundance (concentration: 2mM)	NP40-soluble protein abundance (concentration: 4mM)	NP40-soluble protein abundance (concentration: 6mM)	NP40-soluble protein abundance (concentration: 8mM)	NP40-soluble protein abundance (concentration: 10mM)
J3KS94|J3QQK6|P02686|P02686-2 (UniProt P02686)	0.968 ± 0.054	0.993 ± 0.035	0.96 ± 0.03	0.928 ± 0.033	0.896 ± 0.013	0.903 ± 0.029
UniProt O75037|O75037-2	1.03 ± 0.042	1.06 ± 0.018	1.04 ± 0.05	1.01 ± 0.04	1 ± 0.032	1.04 ± 0.052
A0A0A6YYC8|I3L1I5 (UniProt I3L1I5)	1.01 ± 0.027	1.02 ± 0.04	1.02 ± 0.012	1.01 ± 0.023	1 ± 0.02	1.009 ± 0.0072
H3BPB8|P34949 (UniProt P34949)	1.029 ± 0.0072	1.01 ± 0.039	1.02 ± 0.027	0.976 ± 0.029	1.01 ± 0.042	0.988 ± 0.048
UniProt O60508|Q5SRN1	1.03 ± 0.018	1.07 ± 0.029	1.06 ± 0.026	1.09 ± 0.059	1.08 ± 0.044	1.13 ± 0.056
A0A0G2JNU3|A6H8Y1|A6H8Y1-6|A6H8Y1-7 (UniProt A6H8Y1)	1.05 ± 0.041	1.087 ± 0.0063	1.12 ± 0.056	1.17 ± 0.067	1.12 ± 0.07	1.22 ± 0.046
K7EKM7 (UniProt O75264)	1 ± 0.035	0.988 ± 0.015	1 ± 0.038	0.971 ± 0.032	0.9753 ± 0.0085	1.01 ± 0.014
H3BRF9|Q96K21|Q96K21-3 (UniProt Q96K21)	0.998 ± 0.015	1.03 ± 0.05	1.02 ± 0.049	0.979 ± 0.02	0.959 ± 0.028	0.997 ± 0.044
M0QXA7|O95785-3 (UniProt O95785)	1.02 ± 0.031	1.04 ± 0.029	1.06 ± 0.013	1.04 ± 0.034	1.02 ± 0.023	1.07 ± 0.032
LSM1 (UniProt O15116)	0.913 ± 0.018	0.961 ± 0.041	0.921 ± 0.0096	0.918 ± 0.023	0.907 ± 0.011	0.897 ± 0.024
F8WF69|P09496-2 (UniProt P09496)	0.9494 ± 0.001	0.919 ± 0.057	0.873 ± 0.05	0.833 ± 0.033	0.806 ± 0.014	0.813 ± 0.018
B5MCS2|Q8WTS6 (UniProt Q8WTS6)	0.93 ± 0.076	0.946 ± 0.039	0.946 ± 0.043	0.954 ± 0.032	0.957 ± 0.022	0.936 ± 0.042
A0A0C4DH01|Q9NVU0|Q9NVU0-4|Q9NVU0-5|Q9NVU0-2|Q9NVU0-3 (UniProt Q9NVU0)	1 ± 0.058	1.02 ± 0.019	1.06 ± 0.052	1.03 ± 0.063	1.02 ± 0.064	1.07 ± 0.081
UniProt O43148|O43148-2	0.996 ± 0.013	1.01 ± 0.011	0.992 ± 0.017	0.992 ± 0.027	0.985 ± 0.029	1 ± 0.033
F8VQE1|Q9UHB6|Q9UHB6-2 (UniProt Q9UHB6)	1.17 ± 0.073	1.28 ± 0.2	1.33 ± 0.12	1.39 ± 0.18	1.37 ± 0.17	1.58 ± 0.21
I3L448|Q5TC12 (UniProt Q5TC12)	1.01 ± 0.033	1.02 ± 0.015	1.01 ± 0.039	0.992 ± 0.029	0.965 ± 0.027	0.977 ± 0.039
A0A0B4J2E5|Q15269 (UniProt Q15269)	1.05 ± 0.019	1.04 ± 0.098	1.23 ± 0.043	1.38 ± 0.036	1.56 ± 0.074	1.52 ± 0.095
RNF113A (UniProt O15541)	1.02 ± 0.038	1.04 ± 0.089	0.999 ± 0.029	0.979 ± 0.017	0.935 ± 0.012	0.973 ± 0.035
H3BLV9|Q5R363|Q96SB4|Q96SB4-3|Q96SB4-4 (UniProt Q96SB4)	1.08 ± 0.011	1.14 ± 0.035	1.22 ± 0.035	1.29 ± 0.036	1.359 ± 0.011	1.46 ± 0.044
A0A0A6YYH1|H0YLI7|P59780|Q7Z6K5-2 (UniProt Q7Z6K5+P59780+H0YLI7)	1 ± 0.04	1.01 ± 0.011	0.9742 ± 0.0072	0.974 ± 0.028	0.965 ± 0.032	0.968 ± 0.017
E7EQN5|P98171|P98171-2 (UniProt P98171)	0.999 ± 0.013	0.997 ± 0.05	1.02 ± 0.032	1.03 ± 0.077	1.01 ± 0.056	1.04 ± 0.023
F8VUY8|Q96QD8 (UniProt Q96QD8)	1 ± 0.015	1.07 ± 0.091	1 ± 0.022	0.967 ± 0.022	0.988 ± 0.014	0.989 ± 0.02
F8W922|Q9H7P6|Q9H7P6-2 (UniProt Q9H7P6)	1.01 ± 0.013	0.98 ± 0.022	0.989 ± 0.02	1.02 ± 0.032	1.02 ± 0.016	1.02 ± 0.013
F8VVZ0|P61020 (UniProt P61020)	1.03 ± 0.028	0.993 ± 0.013	1.01 ± 0.024	1.07 ± 0.026	1.08 ± 0.064	1.05 ± 0.018
